Shown is part of a subset that was picked to be rich in hits.
mcGAS MS inh: mouse cGAS inhibition by mass spec | inhibition, % at 12.5 µM | AID 1259397 | recombinant mouse cGAS, cGAMP by RapidFire MS | Q8C6L5 | actives 0.18% (n = 130,000);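 active = inhibition of cGAS enzyme activity at or above 60%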;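 note: enzyme stimulated by 45 bp dsDNA with ATP and GTP substrates; cGAMP share of summed cGAMP plus half ATP and half GTP signals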
Target sequence (Q8C6L5 whole entry, looked up): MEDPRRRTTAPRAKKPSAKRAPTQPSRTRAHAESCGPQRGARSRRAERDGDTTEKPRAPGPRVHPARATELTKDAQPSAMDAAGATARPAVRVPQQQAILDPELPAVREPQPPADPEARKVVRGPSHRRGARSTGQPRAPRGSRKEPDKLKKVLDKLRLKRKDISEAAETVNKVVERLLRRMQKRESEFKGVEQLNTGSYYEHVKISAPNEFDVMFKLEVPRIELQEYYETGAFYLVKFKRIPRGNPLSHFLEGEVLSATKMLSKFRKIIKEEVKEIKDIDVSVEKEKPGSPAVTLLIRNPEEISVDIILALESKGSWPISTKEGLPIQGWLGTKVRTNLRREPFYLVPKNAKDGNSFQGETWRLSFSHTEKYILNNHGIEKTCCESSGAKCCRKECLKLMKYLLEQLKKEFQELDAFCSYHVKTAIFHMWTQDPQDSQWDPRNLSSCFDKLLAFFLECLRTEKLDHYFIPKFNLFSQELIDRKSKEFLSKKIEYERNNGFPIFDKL
Numbers without * were called inactive; ! = not active in a repeat.

SMILES	mcGAS MS inh
Cc1ccc(NC(=O)c2ccc(S(N)(=O)=O)c(C)c2)cc1C	-10.6
COc1ccccc1NS(=O)(=O)c1cc(F)ccc1F	4.4
COc1ccc(C(C)C)cc1S(=O)(=O)Nc1cccc(Cl)c1Cl	7.6
Cc1ccc(Nc2cc(C)nc(N3CCN(C(=O)CCCc4ccccc4)CC3)n2)cc1	-7.4
CN1CCCNC(=O)C12CCN(C(=O)c1ccccc1C1CCNC1)CC2 (stereo not given)	-8.7
S=C(NCc1ccco1)NC1CCSc2ccccc21 (stereo not given)	-0.4
O=C1CNc2c(c(=O)oc3ccccc23)N1	95.6*
Cc1nc2c(cc(O)c3ccsc32)s1	-4.9
Cc1ccccc1N=Cc1c(C(F)(F)F)[nH]n(-c2nc3ccccc3s2)c1=O	68.9*
O=C(CN1C(=O)CS/C1=C/S(=O)(=O)c1ccc(Cl)cc1)c1ccccc1	0.2
Cc1cc(C)cc(C(=O)Nc2c(C)nc3ccccn3c2=O)c1	-13.9
Cc1nccc(NCc2cccnc2N(C)Cc2ccccc2)n1	-17.2
Cc1[nH]n(-c2nc3ccccc3s2)c(=O)c1C=NC1CCN(Cc2ccccc2)CC1	-6.3
CC(C)(C)c1ccc(C(=O)Nc2n[nH]c(C(F)(F)F)n2)cc1	-1.0
CC(C)c1nc(NC(=O)c2ccc(CNC(=O)C(C)(C)C)cc2)n[nH]1	76.8*
CC(C#N)CN(C)C(=O)C1CCCC(C(=O)N(C)CC(C)C#N)C1 (stereo not given)	2.1
O=c1c(N=Nc2cccc([N+](=O)[O-])c2)c(-c2ccccc2)[nH]n1-c1ccccc1	-6.5
Cc1ccc(NS(=O)(=O)c2c(C)c(C)c(C)c(C)c2C)c(C)c1O	-1.7
S=c1nc(-c2ccccc2)[nH]n1CN1CCc2ccccc2C1	76.9*
c1ccc(CCc2nn3c(C4COc5ccccc5O4)nnc3s2)cc1 (stereo not given)	53.7
COC(=O)C1CCN(S(=O)(=O)c2c(F)cc(F)cc2Br)CC1	-12.0
O=C1c2c(O)ccc(O)c2C(=O)c2c(NCCNCCO)ccc(NCCNCCO)c21	83.3*!
O=C(NCc1cccc(CN2CCCC2=O)c1)c1ccc(Cl)cc1Cl	-3.4
O=C1CSC(=NNC(=S)NCc2ccco2)N1	83.2*
Cc1cc(C(=O)CSc2nnc(C3CC3)n2C2CC2)c(C)n1C1CCS(=O)(=O)C1 (stereo not given)	0.9
SMILES	mcGAS MS inh
CC1(C)C(c2ccc(Br)cc2)=[N+]([O-])C2(CCCCC2=O)N1O (stereo not given)	7.0
N#Cc1cccc(N/N=C2\CCn3cccc32)c1	-7.2
Cc1nc2c(cc(OS(=O)(=O)c3cccs3)c3ccsc32)s1	62.0*
O=c1oc2ccc(O)cc2c2c1NCCC2	-26.4
Cc1ccc(C(=O)Nc2ccc(S(=O)(=O)O)c3cc(S(=O)(=O)O)cc(S(=O)(=O)O)c23)cc1NC(=O)c1cccc(NC(=O)Nc2cccc(C(=O)Nc3cc(C(=O)Nc4ccc(S(=O)(=O)O)c5cc(S(=O)(=O)O)cc(S(=O)(=O)O)c45)ccc3C)c2)c1	93.3*
CCN(C)c1ccc(CSc2nnc(CSC)o2)cc1	1.2
Fc1ccccc1N1CCN(Cn2[nH]c(-c3ccccc3)nc2=S)CC1	4.6
O=C(O)c1ccc(N=Nc2c(-c3ccccc3)[nH]n(-c3ccc([N+](=O)[O-])cc3)c2=O)cc1	76.0*
Cc1cccnc1[C@H](C)Nc1nc(-c2cccnc2)nc2c1cnn2C	5.6
COc1cccc2c1C(=O)c1c(O)c3c(c(O)c1C2=O)C[C@@](O)(C(=O)CO)C[C@@H]3O[C@H]1C[C@H](N)[C@@H](O)[C@H](C)O1	98.3*!
COc1cccc2c1C(=O)c1c(O)c3c(c(O)c1C2=O)C[C@@](O)(C(C)=O)C[C@@H]3O[C@H]1C[C@H](N)[C@H](O)[C@H](C)O1	90.6*!
CN(C)C(=O)C1CCCN1Cn1[nH]c(-c2ccccc2)nc1=S (stereo not given)	17.2
CC1(C(=O)NCc2ccc(S(C)(=O)=O)cc2)CC1(Cl)Cl (stereo not given)	-17.1
CC(C)c1cc(-c2nn3c(C4COc5ccccc5O4)nnc3s2)n[nH]1 (stereo not given)	70.4*
CCN(Cc1noc(C2CCC2)n1)Cc1nccn1C	-6.2
CCOc1ccc2oc(C(=O)Nc3sc(C)c(C)c3C#N)c(C)c2c1	2.4
CC(=O)N1CCCc2cc(S(=O)(=O)NC(C)c3ccc(Cl)cc3Cl)ccc21 (stereo not given)	1.8
CC(=O)[C@]1(O)Cc2c(O)c3c(c(O)c2[C@@H](O[C@H]2C[C@H](N)[C@H](O)[C@H](C)O2)C1)C(=O)c1ccccc1C3=O	90.4*
Cc1nc2ccccc2c(C)c1CC(=O)NCCCn1ccnc1	-7.0
CSc1nnc(CN2CCCC2CO)s1 (stereo not given)	14.1
O=C(c1c(O)c2ccccc2oc1=O)C1CCC1	-2.0
N#Cc1cccc(NN=C2CCN(c3ccc(F)cc3)CC2)c1	88.7*
Cc1coc(-c2ccc(C)c(NC(=O)c3cccc(NS(C)(=O)=O)c3)c2)n1	-8.6
Cn1ccc2c(-c3ccnc(N)c3)ccnc21	-10.0
CCCc1nnc2sc(-c3cc(C(C)C)[nH]n3)nn12	-28.8
SMILES	mcGAS MS inh
CCOC(=O)c1nn(-c2ccccc2)c(=O)cc1OS(=O)(=O)c1cccs1	0.5
C=CCN=Cc1c(C(F)(F)F)[nH]n(-c2nc3ccccc3s2)c1=O	-15.1
N#Cc1cccc(NC(=O)N2CCN(c3ccc(C#N)cc3F)CC2)c1	-0.5
CC(C)c1nc(NC(=O)c2cn(Cc3cccs3)nn2)n[nH]1	-5.3
COc1ccc(NS(=O)(=O)c2cc(C)ccc2C)cc1OC	-8.9
C=C(N/N=C1/NC(=O)CS1)c1ccccc1	-6.2
CCOC(=O)c1c(NC(=O)C2CC2)sc(C(=O)Nc2ccc(OC)cc2OC)c1C	-5.5
CN(C)C(=O)Cc1ccccc1NC(=O)NCCCn1ccnc1	94.1*
CCc1csc(CNC(=O)CC(=O)Nc2ccccc2C)n1	-10.0
CCCc1nc(SCC(=O)Nc2ccc(C)cc2)c2c(=O)n(C)c(=O)n(C)c2n1	6.1
N#Cc1ccc(N=Nc2c(-c3ccc([N+](=O)[O-])cc3)[nH]n(-c3ccccc3)c2=O)cc1	-3.2
CC(NS(C)(=O)=O)C(=O)N1CCC(c2ccncc2)CC1 (stereo not given)	-15.3
Cc1cc(-c2ccccc2C(F)(F)F)nc(N)n1	-4.6
Cc1ccccc1CC(C)(C)NC(=O)NCCn1ccnc1	-5.4
COc1cc(C)c(S(=O)(=O)Nc2c(F)cccc2F)cc1OC	86.7*
COC(=O)c1cc(F)ccc1CN(C)CC1CCCO1 (stereo not given)	-7.7
CCC(=O)NC(NC(=S)Nc1cccc(C(=O)O)c1)C(Cl)(Cl)Cl (stereo not given)	3.6
O=[N+]([O-])c1cccnc1Oc1ccc(Cl)cc1Cl	-5.5
O=C(Nc1ccccc1)N1CCCC(OCc2ccc(C(F)(F)F)cc2)C1 (stereo not given)	-4.6
CCC(=O)C(=O)N1CCC(Cc2nncn2-c2ccccc2)CC1	-8.4
O=C1NC(O)C(Cl)=C1Cl (stereo not given)	-6.5
Cn1nnc2c(=O)n(Cc3ccc(F)cc3)cnc21	-4.4
COc1ccc(CN2CCC(C(=O)NC(C)c3cc(OC)ccc3OC)CC2)cc1 (stereo not given)	-4.9
CC12CCCCC1CCC1C2CCC2(C)C1CCC2(O)CNCCO (stereo not given)	-43.3
COCc1c(C(=O)N(C)CC(=O)Nc2cccc(C)c2C)oc2ccccc12	-4.3
COC(=O)CC(NC(=O)COc1ccccc1)c1ccc(OC)c(OC)c1 (stereo not given)	2.0
O=C(O)c1ccc(=O)n(Cc2ccc(F)cc2)c1	-0.2

Assay outcomes deposited in PubChem BioAssay by Fisher Drug Discovery Resource Center.
